Measurements from PubChem BioAssay.
For some of these results: Results with a measured potency or affinity are listed apart. Activity calls are given as the source filed them.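 Rule for the calls, unless noted: active = primary screen hit whose fluorescence ratio, in both repeats, exceeds the weak agonist control mean by 3 SD; inactive = the rest.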

Key:
[1] = test system: TRPC4 beta (transient receptor potential cation channel C4), mouse; test: activators of mouse TRPC4 channel, confirmation, cell-based, Fluo4 calcium, HEK293 TRPC4beta/mu-opioid, duplicates, 10 µM (AID 2426;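 active = fluorescence ratio normalized to control raised more than 50% in primary screen plus both repeat runs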); conditions: Fluo4 calcium fluorescence, at 10 µM; stronger effect = higher value
[2] = test system: transient receptor potential cation channel C4 beta (TRPC4), mouse; test: activators of mouse TRPC4 channel, confirmation, cell-based, second round, Fluo4, HEK293 TRPC4beta/mu-opioid, 1 µM (AID 2461;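 active = primary screen active and over 50% activation in each of two duplicate runs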); conditions: Fluo4 calcium fluorescence, at 1 µM; stronger effect = higher value
[3] = test system: TRPC4 (transient receptor potential cation channel C4 beta), mouse; test: positive allosteric modulators of mouse TRPC4, confirmation, cell-based, second round, Fluo-4, HEK293 TRPC4beta/mu-opioid, 1 µM (AID 2554); conditions: DAMGO EC20, Fluo-4 calcium flux, at 1 µM; stronger effect = higher value
[4] = test system: TRPC4 beta (transient receptor potential cation channel C4), mouse; test: positive allosteric modulators of mouse TRPC4, confirmation, cell-based, Fluo-4, HEK293 TRPC4beta/mu-opioid (AID 2555;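 active = primary screen hit whose calcium fluorescence ratio, in both repeats, exceeds the weak agonist control mean by 3 SD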); conditions: DAMGO EC20, Fluo-4 calcium flux, at 10 µM; stronger effect = higher value
[5] = biological target: Short transient receptor potential channel 4 (Mus musculus) (UniProt Q9QUQ5); test: inhibitors of mouse TRPC4 channel, confirmation, cell-based, Fluo4, HEK293 TRPC4beta/mu-opioid (AID 2636;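 active = calcium signal cut by more than 3 SD below the full-agonist control yet still positive, in both repeats and the earlier primary screen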); conditions: DAMGO, Fluo4 calcium flux, at 10 µM; stronger effect = higher value
Sequence of Short transient receptor potential channel 4 (Mus musculus) (Q9QUQ5 whole entry, looked up): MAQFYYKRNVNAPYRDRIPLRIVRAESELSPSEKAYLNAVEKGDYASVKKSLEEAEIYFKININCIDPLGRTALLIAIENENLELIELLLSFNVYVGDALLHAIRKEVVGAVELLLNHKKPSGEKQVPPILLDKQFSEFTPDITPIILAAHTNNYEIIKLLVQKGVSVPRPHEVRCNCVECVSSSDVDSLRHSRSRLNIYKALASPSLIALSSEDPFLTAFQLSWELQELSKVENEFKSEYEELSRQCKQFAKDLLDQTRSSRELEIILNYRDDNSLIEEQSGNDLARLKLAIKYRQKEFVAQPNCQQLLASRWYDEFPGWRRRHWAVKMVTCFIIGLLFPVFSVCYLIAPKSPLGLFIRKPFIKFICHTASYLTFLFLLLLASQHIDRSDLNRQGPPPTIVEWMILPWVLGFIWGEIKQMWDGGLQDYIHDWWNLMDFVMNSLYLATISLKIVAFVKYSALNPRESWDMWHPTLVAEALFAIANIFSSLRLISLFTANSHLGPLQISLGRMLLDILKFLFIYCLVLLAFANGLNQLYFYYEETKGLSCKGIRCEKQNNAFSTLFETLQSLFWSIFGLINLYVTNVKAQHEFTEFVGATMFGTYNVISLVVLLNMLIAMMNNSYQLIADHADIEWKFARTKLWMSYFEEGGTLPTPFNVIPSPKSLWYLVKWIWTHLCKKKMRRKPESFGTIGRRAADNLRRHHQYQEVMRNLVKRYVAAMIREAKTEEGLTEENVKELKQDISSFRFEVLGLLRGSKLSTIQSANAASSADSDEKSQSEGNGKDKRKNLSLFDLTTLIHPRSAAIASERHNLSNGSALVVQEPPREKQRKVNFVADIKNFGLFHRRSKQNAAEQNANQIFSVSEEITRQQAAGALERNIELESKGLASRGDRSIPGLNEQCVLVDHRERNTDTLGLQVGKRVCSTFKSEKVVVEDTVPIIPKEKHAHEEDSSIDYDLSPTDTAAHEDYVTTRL

[6] = biological target: Short transient receptor potential channel 4 (Mus musculus) (UniProt Q9QUQ5); test: inhibitors of mouse TRPC4 channel, confirmation, cell-based, second round, Fluo4, HEK293 TRPC4beta/mu-opioid, 1 µM (AID 2637;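 active = calcium signal ratio cut to more than 3 SD under the fully stimulated control mean yet still positive, in both repeats and the primary screen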;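 for inhibition: percent of integrated ratio relative to wells lacking test compound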); conditions: Fluo4 calcium flux, DAMGO, at 1 µM; stronger effect = higher value
[7] = biological target: Short transient receptor potential channel 4 (Mus musculus) (UniProt Q9QUQ5); test: mouse TRPC4 channel activators, dose response, cell-based, HEK293 TRPC4/mu-opioid, Fluo-4 calcium (AID 434937;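 active = primary screen activator hit with a dose response curve and TRPC4 channel activation at any tested dose; inactive = no activation, no dose response, or not a primary hit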)
[8] = biological target: Short transient receptor potential channel 4 (Mus musculus) (UniProt Q9QUQ5); test: TRPC4 positive allosteric modulators, dose response, cell-based, HEK293 TRPC4/mu-opioid, Fluo-4 calcium, EC20 DAMGO (AID 434941;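 active = earlier screen potentiator hit that boosts the TRPC4 ion channel at some dose, with a dose response; inactive = no potentiation, no dose response, or not a prior hit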;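 note: calcium entry triggered by an EC20 dose of DAMGO at the co-expressed mu-opioid receptor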)
[9] = biological target: Short transient receptor potential channel 6 (Mus musculus) (UniProt Q61143); test: inhibition of mouse TRPC6 channel, confirmation, selectivity assay for TRPC4 inhibitor project, cell-based, HEK293, membrane potential dye, duplicate (AID 434948;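 active = active in primary screen and both duplicates, each dropping signal beyond three positive-control SD with fluorescence still positive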); conditions: HEK293 TRPC6, membrane potential dye fluorescence, at 10 µM, stimulated with maximal-effect acetylcholine; stronger effect = higher value
Sequence of Short transient receptor potential channel 6 (Mus musculus) (Q61143 whole entry, looked up): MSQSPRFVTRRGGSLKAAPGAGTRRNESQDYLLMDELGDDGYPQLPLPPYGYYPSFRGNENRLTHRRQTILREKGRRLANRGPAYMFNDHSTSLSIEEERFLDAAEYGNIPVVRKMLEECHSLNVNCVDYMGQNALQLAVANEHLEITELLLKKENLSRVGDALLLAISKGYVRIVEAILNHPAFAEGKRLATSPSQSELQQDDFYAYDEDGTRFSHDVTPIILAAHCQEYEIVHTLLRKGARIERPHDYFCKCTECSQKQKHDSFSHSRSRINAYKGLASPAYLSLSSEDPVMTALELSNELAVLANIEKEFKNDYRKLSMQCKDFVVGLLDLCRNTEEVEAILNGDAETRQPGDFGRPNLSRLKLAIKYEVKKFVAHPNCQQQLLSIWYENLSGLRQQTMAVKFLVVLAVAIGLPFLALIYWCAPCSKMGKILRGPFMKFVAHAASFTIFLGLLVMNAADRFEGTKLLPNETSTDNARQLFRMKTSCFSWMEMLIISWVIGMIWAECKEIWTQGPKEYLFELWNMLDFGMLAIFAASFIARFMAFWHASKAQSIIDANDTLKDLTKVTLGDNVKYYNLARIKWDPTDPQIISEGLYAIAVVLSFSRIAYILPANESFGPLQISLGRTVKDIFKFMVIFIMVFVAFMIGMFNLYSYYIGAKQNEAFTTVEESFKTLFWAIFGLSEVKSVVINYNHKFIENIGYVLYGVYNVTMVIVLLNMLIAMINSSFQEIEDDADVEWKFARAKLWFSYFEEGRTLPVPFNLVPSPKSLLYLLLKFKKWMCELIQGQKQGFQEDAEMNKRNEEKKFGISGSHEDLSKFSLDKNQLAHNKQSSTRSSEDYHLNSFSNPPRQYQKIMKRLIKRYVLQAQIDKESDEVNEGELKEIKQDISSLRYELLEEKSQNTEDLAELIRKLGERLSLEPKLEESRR

[10] = biological target: Short transient receptor potential channel 6 (Mus musculus) (UniProt Q61143); test: activation of mouse TRPC6 channel, confirmation, selectivity assay for TRPC4 activator project, cell-based, HEK293, membrane potential dye, duplicate (AID 434950;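 active = membrane potential signal rise above negative control mean plus 3 SD in both duplicates, also active in the earlier TRPC4 screen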); conditions: HEK293 TRPC6, membrane potential fluorescence, at 10 µM; stronger effect = higher value
[11] = biological target: Short transient receptor potential channel 6 (Mus musculus) (UniProt Q61143); test: TRPC6 potentiation by TRPC4 potentiator hits, confirmation, selectivity assay for TRPC4 potentiator project, HEK293 cells, membrane potential dye, duplicate (AID 434952;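 active = compound raising the membrane signal above positive-control mean plus 3 SD in both repeats, and a primary screen hit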); conditions: HEK293 TRPC6, membrane potential dye fluorescence, at 10 µM, maximal acetylcholine added after compound; stronger effect = higher value
[12] = biological target: Short transient receptor potential channel 4 (Mus musculus) (UniProt Q9QUQ5); test: calcium flux activators in TRPC4/5HT1a cells, counter-screen for TRPC4 activator project, cell-based, second counter screen, HEK293 TRPC4/5HT1a, Fluo-4 (AID 434977;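 active = calcium signal rise above buffer-control mean plus 5 SD in both duplicates, and also a hit in the primary screen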); conditions: Fluo-4 calcium flux, at 10 µM; stronger effect = higher value
[13] = calcium flux inhibitors in TRPC4/5HT1a cells, confirmation, counter-screen for TRPC4 inhibitor project, cell-based, second counter screen, HEK293 TRPC4/5HT1a, Fluo-4 (AID 434978;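 active = primary screen active whose calcium signal fell more than 3 SD beyond the full-serotonin control mean in both duplicate plates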); conditions: Fluo-4 calcium flux, at 10 µM, serotonin added to trigger calcium flux; stronger effect = higher value
[14] = test system: TRPC4 (mouse), co-expressed with 5HT1a in HEK293; test: calcium flux potentiators in TRPC4/5HT1a cells, confirmation, counter-screen for TRPC4 potentiator project, cell-based, second counter screen, HEK293 TRPC4/5HT1a, Fluo-4 (AID 434979;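 active = signal rise over 3 SD above mean of control wells given weak agonist, in both repeats and first screen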); conditions: Fluo-4 calcium flux, at 10 µM, serotonin added at its EC20 dose; stronger effect = higher value
[15] = calcium flux activation in mu-opioid HEK293 cells, confirmation, counter-screen for TRPC4 activator project, cell-based, HEK293 mu-opioid receptor line (AID 449723;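 active = hit in primary screen, with calcium signal over 5 SD above buffer well mean in both duplicates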;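 note: counter screen cells carry the mu-opioid receptor alone and lack TRPC4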); conditions: Fluo-4 calcium fluorescence, at 10 µM; stronger effect = higher value
[16] = calcium flux enhancement in mu-opioid HEK293 cells, confirmation, counter-screen for TRPC4 allosteric potentiator project, cell-based, HEK293 mu-opioid receptor line (AID 449724;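 active = calcium signal rise more than 3 SD above the low-dose agonist control mean, in both duplicate plates and the primary screen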); conditions: Fluo-4 calcium flux, at 10 µM, compound added before EC20 DAMGO stimulus; stronger effect = higher value

Measured: inhibition

CCCCN(Cc1ccccc1)C(=O)C1CCN(Cc2sccc2C)CC1
active: [5] 90% | [6] 46% | [13] 32.5%
inactive: all other assays above

OCC(Cc1ccccc1)NCc1ccccc1C(F)(F)F (stereo unspecified)
active: [5] 60%
inactive: all other assays above

CC(C)Oc1cccc(C(=O)C2CCCN(Cc3cnn(C(C)C)c3)C2)c1 (stereo unspecified)
active: [5] 93% | [6] 47%
inactive: all other assays above

COc1ccc(-c2csc(NC(=O)Cc3cccc4ccccc34)c2C(=O)O)cc1
active: [5] 90% | [13] 40.2%
inactive: all other assays above

CCc1nc2ccccc2n1Cc1ccccc1OC
active: [5] 66% | [6] 48% | [13] 43.4%
inactive: all other assays above

OCCNc1nc2ccccc2n1CCN1CCCCC1
active: [5] 91% | [13] 22.9%
inactive: all other assays above

CCN(CC)Cc1cc(CCNC(=O)c2ccc(Cl)cc2)ccc1O
active: [5] 97% | [6] 75% | [13] 31.2%
inactive: all other assays above

Cc1nc2ccccc2n1CCOc1ccc(F)cc1
active: [5] 95% | [6] 79% | [13] 7.92%
inactive: all other assays above

CCCCCn1c2c(c(=N)c3ccccc31)CCC2
active: [5] 96% | [6] 75% | [9] 1.5% | [13] 13.9%
inactive: all other assays above

CC(C)CN(CC(C)C)c1nc(N)c(C#N)c(CC#N)c1C#N
active: [5] 85% | [13] 39.2%
inactive: all other assays above

Cc1ccc(-c2csc(N(CCCN(C)C)C(=O)c3ccco3)n2)cc1
active: [6] 52% | [9] 37.5%
inactive: all other assays above

c1ccn2cc(C34CC5CC(CC(C5)C3)C4)nc2c1
active: [5] 69% | [13] 41.3%
inactive: all other assays above

CC1CCc2c(sc(/N=C/N(C)C)c2C#N)C1 (stereo unspecified)
active: [5] 78%
inactive: all other assays above

Cc1cc(N2CCC(C)CC2)nc2cccc(O)c12
active: [5] 95% | [6] 83% | [9] 59%
inactive: all other assays above

CCOC(=O)C1(CCOC)CCN(C(C)CCc2ccc(OC)cc2)CC1 (stereo unspecified)
active: [5] 75%
inactive: all other assays above

NS(=O)(=O)c1ccc(CCNCc2ccccc2OCc2ccc(F)cc2)cc1
active: [5] 91% | [6] 55% | [13] 24.6%
inactive: all other assays above
